# Assay outcomes from PubChem BioAssay.
# Sampled rows, rich in hits. Any-hit rate of the full collection: about 19%.
# HepG2 tox: HepG2 cytotoxicity, counter-screen for TGF-b inhibitors; HepG2 CAGA-GFP viability, ATP luminescence, 18 h; Potency, µM (series often up to 46.1 µM), for inactives: at the highest dose activity change, negative = cytotoxicity, usual class: cytotoxic; 410,000 compounds, 0.76% hits; AID 588856; also: potency is read from the fitted curve at half-maximal effect
#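 CellTiter-Glo luminescence gave cytotoxicity after 18 hours at 37 degrees C. The cells were HepG2 CAGA-GFP in 1% FBS DMEM, stimulated with 500 pg/mL TGF-beta after compound addition. %Activity was normalised to no-cell wells (complete cell-killing) and DMSO (no toxicity), and curves were fitted and classified.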
# TDP1 cell noCPT: qHTS for Inhibitors of human tyrosyl-DNA phosphodiesterase 1 (TDP1): qHTS in cells in absence of CPT; DT40 Tdp1-/- hTDP1 cells, no CPT, ATP luminescence, 48 h; Potency, µM (doses to about 46.2 µM), inactives show at the highest dose activity change, negative = growth inhibition, most hits filed as inhibitors; 420,000 compounds, 15% hits; also: potency is read from the fitted curve at half-maximal effect; % is scaled to controls: 0 for no effect and ±100 for the full control effect; nearly all actives have a fitted effect of over 55% in size
#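 Compound effects on proliferation are scored in DT40 Tdp1-/-;hTDP1 cells in the absence of CPT. ATP levels (CellTiter-Glo luminescence) are recorded after a ≥48 hr, 37 °C incubation.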
# TDP1 inh: TDP1 (human) enzyme inhibition; recombinant TDP1, AlphaScreen DNA substrate cleavage; Q9NUW8; 350,000 compounds, 0.28% hits; Potency, µM (series often up to 130 µM), without a hit: at the top dose activity change, negative = inhibition, hits mostly inhibitors; also: potency is read from the fitted curve at half-maximal effect; % is scaled to controls: 0 for no effect and ±100 for the full control effect; nearly all actives have a fitted effect of over 40% in size
# Target sequence (Q9NUW8 whole entry, looked up): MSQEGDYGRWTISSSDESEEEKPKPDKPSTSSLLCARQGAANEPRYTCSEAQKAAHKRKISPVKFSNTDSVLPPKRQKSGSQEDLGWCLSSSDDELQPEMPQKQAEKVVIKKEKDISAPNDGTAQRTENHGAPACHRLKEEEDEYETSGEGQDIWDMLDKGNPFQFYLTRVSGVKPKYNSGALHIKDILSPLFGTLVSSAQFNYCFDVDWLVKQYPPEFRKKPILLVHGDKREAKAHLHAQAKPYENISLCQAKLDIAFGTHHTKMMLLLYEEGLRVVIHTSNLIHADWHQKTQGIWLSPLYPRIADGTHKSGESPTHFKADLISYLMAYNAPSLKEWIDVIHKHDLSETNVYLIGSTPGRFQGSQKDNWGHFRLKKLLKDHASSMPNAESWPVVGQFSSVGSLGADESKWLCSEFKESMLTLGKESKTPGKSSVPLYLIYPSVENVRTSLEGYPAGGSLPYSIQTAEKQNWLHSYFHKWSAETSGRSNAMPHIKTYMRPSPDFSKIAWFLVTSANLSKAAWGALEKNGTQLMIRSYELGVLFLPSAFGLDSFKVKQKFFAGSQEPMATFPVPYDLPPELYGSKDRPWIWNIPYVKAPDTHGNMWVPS
#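 E. coli-derived human Tdp1, 1 nM final. Cpd preinc 15 min RT; substrate 15 nM final, 5 min RT; AS bead mix 10 ug/ml final, 10 min RT. Signal loss = tyrosine-FITC cleavage. No-enzyme wells = max signal.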
# TGFb inhibitor: blocks TGF-b signaling; 410,000 compounds, 1.2% hits; AID 588855; HepG2 CAGA-GFP TGF-b/SMAD3 reporter, GFP fluorescence, 18 h; TGF-beta stimulated, 500 pg/mL final; Potency, µM (doses to about 46.1 µM), for the others: top-dose activity, negative = inhibition, usual class: inhibitors; also: potency is read from the fitted curve at half-maximal effect; % is scaled to controls: 0 for no effect and ±100 for the full control effect; nearly all actives have a fitted effect of over 65% in size
#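 Cell-based qHTS in HEPG2 carrying a CAGA-GFP Smad reporter; compounds added before 500 pg/mL final TGF-beta, 18 h incubation at 37 degrees C, GFP fluorescence quantified per cell by imaging cytometry.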
# IL1B secr inh: inhibitors of inflammasome signaling (IL-1 beta secretion) | THP-1 LPS/ATP IL-1B secretion, AlphaLISA, 16 h; stronger effect = lower value | activity change, % at 57.5 µM | 360,000 compounds, 4.7% hits; in the data active = activity change below about -50%; inconclusive = mostly about -30% to -49%; also: % is scaled to controls: 0 for no effect and ±100 for the full control effect
#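 Secreted IL-1B measured by AlphaLISA bead assay after 16 h compound exposure of THP-1 cells; compounds (final up to 57.5 uM) added 1 h before LPS (250 ng/mL) and ATP (1.25 mM) stimulation; lower signal means less secretion.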
# TDP1 cell CPT: growth inhibition of DT40 Tdp1-/-;hTDP1 cells with camptothecin (screen for TDP1 inhibitors); chicken DT40 Tdp1-/-;hTDP1 cells + 20 nM CPT, ATP luminescence, 48 h; Potency, µM (series often up to 46.2 µM), for inactives: at the highest dose activity change, negative = growth inhibition, hits mostly inhibitors; 420,000 compounds, 12% hits; AID 686979; also: potency is read from the fitted curve at half-maximal effect; % is scaled to controls: 0 for no effect and ±100 for the full control effect; nearly all actives have a fitted effect of over 55% in size
#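 Cell growth measured by CellTiter-Glo luminescence after a minimum 48 h, 37 C compound exposure with 20 nM CPT in Tdp1-knockout DT40 cells stably expressing hTDP1, seeded 400/well; qHTS titration format.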
# * marks the source's active call; other numbers are inactive results; ? = inconclusive; nt = no result shown; [ ] = dose if it differs, or a comment. Unless noted, calls follow the shape of the dose curve; as a rule, active = well fitted curve in the direction sought with a large enough effect; inconclusive = small, poorly fitted or top-dose-only effect, or another doubt; inactive = no such curve, though single readings can be large; an effect the other way counts as inactive or inconclusive.
SMILES,HepG2 tox,TDP1 cell noCPT,TDP1 inh,TGFb inhibitor,IL1B secr inh,TDP1 cell CPT
COc1ccc(C(=O)CSc2nc3nn(-c4ccccc4)c(=O)c-3c3n2CCCCC3)c(OC)c1,-25.6%,?,nt,-3.0%,-17.9,?
O=C(NC1CCCC1)C1CCCN(S(=O)(=O)c2ccc(F)cc2)C1 (centres undefined),-5.8%,?,nt,-16.6%,37.9,-10.0%
Cc1onc(-c2ccccc2)c1C(=O)Nc1ccc(NC(=O)c2c(-c3ccccc3)noc2C)cc1,-1.6%,-18.9%,nt,-0.2%,4.1,-2.0%
CC(Oc1ccc(F)cc1)C(=O)Nc1cc(S(=O)(=O)N2CCOCC2)ccc1N1CCCCC1 (centres undefined),-1.0%,16.4µM*,-10.0%,-11.3%,-19.4,?
CCOC(=O)OCC,nt,nt,13.8%,nt,nt,nt
COc1ccc(N2CCN(C(=O)c3cc4c(=O)oc5ccc(C)cc5c4s3)CC2)cc1,-0.4%,-12.8%,5.8%,13.6%,nt,-1.1%
CCN1/C(=C/c2cc[n+](C)cc2)C=Cc2cc(C)ccc21,-15.3%,0.184µM*,9.3%,?,-62.7*,0.231µM*
Cc1cccc(C)c1NC(=O)C(c1ccc(Cl)cc1Cl)N1CCCCC1 (centres undefined),2.2%,29.1µM*,-1.0%,-2.8%,?,18.4µM*
O=C(NN1C(=O)/C(=C/c2ccc(O)cc2)SC1=S)c1cccc(O)c1,-2.2%,?,nt,51.3%,-14.9,?
CCCCC(=O)Nc1ccc2nc(SCC(=O)N3CCCC3)sc2c1,-25.7%,20.6µM*,0.5%,0.0%,nt,?
O=C(Cc1cccc(NC(=O)C2CCCN(C(=O)CCc3ccccc3)C2)c1)Nc1ccc(C(=O)N2CCCCC2)cc1 (centres undefined),-8.8%,23.1µM*,nt,?,-108.3*,29.1µM*
Oc1cccc(-c2nc3c4c(ncn3n2)-c2ccccc2CC42CCCC2)c1,-96.4%,18.4µM*,4.0%,?,?,18.4µM*
Cc1ccc(NC(=O)C2CCCC2)cc1S(=O)(=O)N1CCOCC1,-14.2%,8.3%,0.2%[56.1 µM],-23.4%,-5.8,3.8%
COCCNc1nc(NCc2cnc(C)cn2)c2sccc2n1,1.6%,-19.5%,nt,37.3%,0.0,-19.4%
COc1cccc(N2CCN(C(=O)C3CCN(S(=O)(=O)c4cn(C)cn4)CC3)CC2)c1,0.3%,-9.3%,1.2%,13.7%,nt,-1.7%
COc1ccc(SC[C@H](C)CN2CC[C@H](NC(=O)OCc3ccccc3)CCC2=O)cc1,-20.3%,23.1µM*,4.8%,-18.5%,28.4,?
O=c1c(-c2ccc(O)cc2)coc2c(C3OC(CO)C(O)C(O)C3O)c(O)ccc12 (centres undefined),nt,-4.5%,7.9%[56.1 µM],nt,nt,-6.6%
CCCCn1c(SCC(=O)NC2CC2)nnc1-c1ccncc1,-11.4%,-0.3%,1.4%[0.0935 µM],0.9%,3.7,4.4%
NNc1nc(-c2ccccc2)cc(-c2ccccc2)n1,-30.9%,?,0.0%,-1.7%,?,16.4µM*
CCOC(=O)c1c(NC(=O)CCS(=O)(=O)c2ccccc2)sc2c1CCN(C)C2,-45.2%,16.4µM*,2.9%,?,0.4,16.4µM*
CCN(Cc1ccccc1)S(=O)(=O)c1ccc(F)cc1,-20.2%,-11.8%,nt,-8.1%,-3.0,-9.5%
O=c1c2c3c(sc2n(CCN2CCCCC2)c(=O)n1Cc1ccco1)CCCCC3,-24.8%,17.8µM*,8.6%,19.2%,-20.2,12.6µM*
O=C(NC1CCN(S(=O)(=O)c2ccc(F)cc2)CC1)c1ccc(F)cc1,-32.6%,5.1%,3.8%,-25.2%,-53.7*,-0.8%
COCc1cc(C)nc(SCC(=O)Nc2nc(C)cs2)c1C#N,-4.0%,16.4µM*,1.5%,18.2%,-7.8,?
CCN(CC)C(=O)c1sc2c(c1C)c(=O)n(-c1ccc(Cl)c(Cl)c1)c(=O)n2CC(=O)Nc1cccc(OC)c1,-0.9%,-7.8%,-2.5%,-19.0%,nt,-20.9%
SMILES,HepG2 tox,TDP1 cell noCPT,TDP1 inh,TGFb inhibitor,IL1B secr inh,TDP1 cell CPT
COc1ccc2[nH]c3c(c2c1)CCN1C(=O)N([C@@H](C)C(=O)NCc2ccccc2)C(=O)[C@]31C,-12.7%,?,nt,-12.7%,-3.6,?
O=C(CN1CCC(n2nnc3cc(C(F)(F)F)ccc32)CC1)N1CCc2ccccc21,-17.6%,10µM*,1.0%,-9.3%,27.6,13µM*
Cc1ccc(-c2nc(=Nc3c(C)cc(C)cc3C)sn2-c2ccccc2)cc1,-29.1%,2.24µM*,5.3%,5.62µM*,nt,5.01µM*
CNC(=O)c1ccc2snnc2c1,3.8%,-26.1%,4.9%,-2.6%,14.1,-12.0%
CCCCCCCCCCn1c2c(c(=N)c3c1CCC3)CCC2,-97.1%,0.0291µM*,5.4%,12.6µM*,-95.5*,0.259µM*
CCN1CCN(c2ncc(C(=O)Nc3cc(Cl)c(OC)cc3OC)c3ccccc23)CC1,1.2%,20.6µM*,0.0%,0.0%,-11.7,?
COc1ccc(/C=N\NC(=S)SCN2C(=O)C3CCC(C)(C2=O)C3(C)C)cc1 (centres undefined),-16.7%,-24.6%,nt,-10.5%,6.3,-22.0%
Cc1ccccc1OCC(=O)Nc1cc(S(=O)(=O)N2CCOCC2)ccc1N1CCCC1,-12.6%,?,2.5%,-20.9%,-21.4,?
C[C@@H](C(=O)NCCc1ccccc1F)N1C(=O)N2CCc3c([nH]c4ccccc34)[C@@]2(C)C1=O,-28.6%,9.2µM*,nt,?,-9.9,11.6µM*
CCCCCc1c(C)nc(Nc2ccccc2)[nH]c1=O,11.0%,18.4µM*,-7.9%,11.1%,-3.6,20.6µM*
CN(Cc1ccccn1)Cc1cn(Cc2ccccc2)nc1-c1ccc2c(c1)OCO2,1.6%,23.1µM*,5.1%,16.5%,?,-27.0%
Fc1cccc(Cl)c1CSc1nnc(COc2cccc3cccnc23)o1,-15.3%,-25.6%,7.6%,-10.9%,-50.5*,-21.9%
CCCNC(=O)c1cc2n(n1)CCCN(Cc1ccc(F)cc1)C2=O,-8.2%,3.7%,-4.9%,-12.1%,nt,0.0%
COc1ccc(NC(=O)c2ccc3ccccc3n2)cc1S(=O)(=O)Nc1ccccc1Cl,6.2%,23.1µM*,-5.7%,-15.4%,9.3,?
Cc1ccc(/C=N/NC(=O)c2csc3c2CCCC3)cc1,-9.4%,1.3µM*,-3.1%,-23.1%,0.6,1.3µM*
C=CC(C1=CC(=O)C(OC)=CC1=O)c1ccccc1 (centres undefined),nt,2.91µM*,19.2%[56.1 µM],nt,nt,3.66µM*
CCOC(=O)c1cccc(NC(=O)c2cnc3ccccc3n2)c1,4.6%,25.9µM*,3.9%,6.7%,-12.7,?
Cc1ccc(-c2cn3cccnc3n2)cc1NC(=O)c1ccc(Br)o1,-5.5%,-20.9%,4.6%,17.4%,?,-19.1%
CCN(c1cccc(C)c1)c1ncnc2nc[nH]c12,14.5%,-29.8%,3.1%,3.2%,-4.4,-27.6%
c1ccc2c(c1)CCCN2,-2.8%,5.7%,nt,?,nt,3.9%
Cc1csc(NC(=O)Nc2ccc(Cl)cc2)n1,-28.3%,-21.7%,-8.1%,-0.5%,-8.0,-25.6%
